In all, about 13,000 compounds went through this assay and about 3,200 (25%) showed an effect of 50% or more. This is one part of the list.
tested on: P. falciparum stage V gametocytes; design: BacTiter-Glo ATP luminescence viability of purified stage V gametocytes in 384-well plates, per cent inhibition versus DMSO; settings: 48 h, 5 µM; inhibitor

SMILES	% Inhibition [%]
CCN(CC)c1ccc(C(c2ccc(N(CC)CC)cc2)c2cccc([N+](=O)[O-])c2)cc1 [TCMDC-131244]	-3.754
Cc1ccc(NC(=O)c2ccc3ncccc3c2)cc1OC1CCN(Cc2ccc(F)cc2)CC1 [TCMDC-133747]	-16.12
OC1CCC(Nc2ccc3ncc(-c4ccc5ccccc5c4)n3n2)CC1 (stereo not drawn) [TCMDC-136691]	25.44
Cc1cc2ncn(-c3nccc(NCc4ccc(F)c(C)c4)n3)c2cc1C [TCMDC-135880]	65.21
Cc1cccc2[nH]c(-c3cccc(-c4ccc(NC(=O)NC(C)C)cc4)c3)nc12 [TCMDC-133251]	-14.46
Cc1ccc(Cl)cc1NC(=O)c1c(-c2ccccc2Cl)noc1C [TCMDC-124175]	-15.67
CN(C)Cc1ccc(-c2ccc3c(Nc4ccc(Oc5ccccn5)cc4)ccnc3c2)o1 [TCMDC-138425]	93.82
O=C(/C=C/c1ccc2ccccc2c1)NCC1(c2ccc(-c3ccccc3)cc2)CCOCC1 [TCMDC-134257]	16.18
COc1ccc(-c2nc(NC(=O)CS(=O)(=O)c3ccccc3)sc2C)cc1 [TCMDC-123525]	48.52
O=C(/C=C/c1ccc(Cl)c(Cl)c1)NCCCCN1CCCN(C(=O)Nc2ccc(Cl)c(Cl)c2)CC1 [TCMDC-135932]	87.86
CC(=O)Nc1ccc(Cl)c(Cl)c1 [TCMDC-125481]	-1.69
COc1cc(N)c(Cl)cc1C(=O)NC1CCC(NCC2CCCCC2)CC1 (stereo not drawn) [TCMDC-136726]	0.4196
O=C(Nc1ccc(S(=O)(=O)N2CCOCC2)cc1)c1cc(-c2cc(Cl)ccc2O)n[nH]1 [TCMDC-125204]	-22.77
COc1ccc2nccc([C@@H](O)CN3CCC(NCc4cc5ccc(C#N)cc5[nH]4)CC3)c2c1 [TCMDC-140696]	8.806
O=C(/C=C/c1ccc(-c2nc3ccc(Cl)cc3[nH]2)cc1)NCc1cccc(F)c1 [TCMDC-140444]	-5.382
O=C(Nc1ccc(C(=O)Oc2ccc(-c3ccccc3)cc2)cc1)N[C@@H](Cc1ccc(O)cc1)C(=O)NC1CCN(Cc2ccc(O)cc2)C1 (stereo partly drawn) [TCMDC-135361]	-42.48
O=C(Nc1ccc(-c2cccc(-c3nc4ccc(C(F)(F)F)cc4[nH]3)c2)cc1)Nc1ccc(Cl)c(Cl)c1 [TCMDC-133278]	-24.62
O=C(Cn1c(CCc2cccc(F)c2F)cc(=O)c2cccnc21)N(CCn1ccnc1)Cc1ccc(-c2ccc(C(F)(F)F)cc2)cc1 [TCMDC-141474]	11.29
CN1CCN(CCCNc2ncc3c(-c4ccc(NC(=O)Nc5cc(C(F)(F)F)ccc5F)c(F)c4)nn(C)c3n2)CC1 [TCMDC-141611]	81.4
NC(N)=NCCCN(Cc1ccccc1)c1ccccc1 [TCMDC-131836]	40.87
Cc1cc(N/N=C/c2ccccc2[N+](=O)[O-])c2ccccc2n1 [TCMDC-123978]	-75.07
CCCC1N=C(N)N=C(N)N1c1ccc(CC)cc1 (stereo not drawn) [TCMDC-131300]	-2.095
NC1CCN(Cc2ccc(-c3cccc(-c4nc5ccc(F)cc5[nH]4)c3)cc2)C1 (stereo not drawn) [TCMDC-133838]	61.76
COc1ccc2nccc([C@@H](O)CN3CCC(NC(=O)c4cc5ccccc5[nH]4)CC3)c2c1 [TCMDC-140780]	-18.21
CCCCN(CCCC)Cc1cc2ccccc2cc1O [TCMDC-137590]	-20.89
Cc1[nH]c(C)c(-c2ccc(Oc3ccc(Cl)cc3)cc2)c(=O)c1I [TCMDC-137393]	12.14
COc1cccc2cc(C(=O)N[C@@H](CC(C)C)C(=O)N[C@H](/C=N/NC(=O)c3ccccc3)Cc3cnc[nH]3)oc12 [TCMDC-135820]	40.86

SMILES	% Inhibition [%]
O=C(Nc1ccccc1)Nc1ccc(-c2cccc(-c3nc4ccc(C(F)(F)F)cc4[nH]3)c2)cc1 [TCMDC-133153]	-37.9
Oc1ccccc1CCNC1CCc2ccccc2C1 (stereo not drawn) [TCMDC-137890]	12.83
Cc1ccc(CNC(=O)[C@H](CCCN)Nc2cc(C)nc(Nc3ccccc3)n2)cc1 [TCMDC-134744]	61.85
C/C(=C\C(=O)NC1CC1)c1ccccc1OCc1ccccc1 [TCMDC-137859]	-0.1612
Fc1ccc2[nH]c(-c3cccc(-c4ccc(CN5CCC(CCN6CCCCC6)CC5)cc4)c3)nc2c1 [TCMDC-133940]	104.4
CCCc1cc(Cc2cnc(N)nc2N)cc(CCC)c1OCCCCC(=O)OC [TCMDC-137290]	-38.14
O=C(Nc1cccc(Cl)c1Cl)NC1CCN(Cc2cccc(O)c2)CC1 [TCMDC-136485]	-12.42
CC(Oc1cc(-n2cnc3ccc(NC(=O)CCN4CCCCC4)cc32)sc1C(N)=O)c1ccccc1Cl (stereo not drawn) [TCMDC-135370]	69.65
C/C=C1/CN2CC[C@H]1C[C@H]2[C@H](O)c1ccnc2ccc(O)cc12 [TCMDC-138167]	19.07
CCC(C)CN1CCN(c2ccc(NC(=O)c3cccs3)cc2)C(C)C1 (stereo not drawn) [TCMDC-134996]	6.92
O=C(Nc1cccc(-c2ccc(-c3nc4ccc(C(F)(F)F)cc4[nH]3)cc2)c1)c1ccoc1 [TCMDC-136848]	-29.98
O=[N+]([O-])c1cccc(CNC2CCN(Cc3ccc4ccccc4c3)CC2)c1 [TCMDC-141202]	96.08
C=CC[C@H](NC(=O)c1ccc(NS(=O)(=O)c2ccc3nc(N)[nH]c(=O)c3c2)cc1)C(=O)OCCCC [TCMDC-137699]	10.92
CC1CCCCN1CCCNc1nc(NCc2ccccc2)c2ccccc2n1 (stereo not drawn) [TCMDC-137771]	108.4
CC(C)(C)c1nn(-c2ccc(Cl)cc2)c2[nH]c(=O)c(CNCc3cccs3)cc12 [TCMDC-123908]	55.18
OCc1c(Cl)cc(Cl)cc1CNCCCNc1nc2ccccc2[nH]1 [TCMDC-140012]	-23.66
CCCOc1cccc(C(=O)N[C@@H](Cc2ccccc2)[C@H](O)CNCc2ccccc2OC)c1 [TCMDC-136706]	81.52
CNc1nc(N/N=C/c2cc([N+](=O)[O-])c(Cl)cc2Cl)nc(Nc2cccc(C(F)(F)F)c2)n1 [TCMDC-124087]	-4.111
Cn1cncc1C(=O)NC1CCN(c2ccnc(Nc3ccc(F)cc3)n2)C1 (stereo not drawn) [TCMDC-133600]	-9.129
Fc1ccc2[nH]c3c(NCCN4CCCCC4)ncnc3c2c1 [TCMDC-123757]	-41.7
Oc1ccc(CCCNc2nc(NCc3cccc4ccccc34)nc(N3CCNCC3)n2)cc1 [TCMDC-133394]	8.629
Cc1ccc(C(NC(=O)c2ccccc2)c2ccc3cccnc3c2O)cc1 (stereo not drawn) [TCMDC-125552]	16.34
CN1CCN(CCCN(Cc2ccc(-c3cccc(CNCc4ccc5c(c4)OCO5)c3)cc2)C(=O)NC2CCCCC2)CC1 [TCMDC-140642]	56.14
O=C(NC1CCC(CN2CCC(c3c[nH]c4ccccc34)CC2)CC1)c1csc(-c2ccc(C(F)(F)F)cc2Cl)n1 (stereo not drawn) [TCMDC-140352]	52.36
CC(C)(C)C(C)(C)Cc1ccc(O)c(CN2CCN(c3ccccc3)CC2)c1 [TCMDC-125678]	-31.97
O=C(NCc1ccc(C(F)(F)F)cc1)c1cccc(-c2nnc(-c3cccc(-c4cncnc4)c3)o2)c1 [TCMDC-134944]	18.23
COc1cccc(C(=O)Nc2ccc(S(=O)(=O)c3cc4c(cc3OC)CCN(C)CC4)cc2)c1 [TCMDC-133790]	79.19

From publication PMC4552634, “A New Set of Chemical Starting Points with Plasmodium falciparum Transmission-Blocking Potential for Antimalarial Drug Discovery” (PLoS ONE, 2015)
